Screening data as filed in PubChem BioAssay.
The list is not random: actives were taken first. Their share in the collection is about 19%.
TGFb inhibitor = TGF-b pathway inhibition; hit rate 1.2% among 410,000; HepG2 CAGA-GFP TGF-b/SMAD3 reporter, GFP fluorescence, 18 h; TGF-beta stimulated, 500 pg/mL final; Potency, µM (series often up to 46.1 µM), for the others: top-dose activity, negative = inhibition, usual class: inhibitors; also: potency is read from the fitted curve at half-maximal effect; % is scaled to controls: 0 for no effect and ±100 for the full control effect; nearly all actives have a fitted effect of over 65% in size
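Cell-based qHTS in HEPG2 carrying a CAGA-GFP Smad reporter; compounds added before 500 pg/mL final TGF-beta, 18 h incubation at 37 degrees C, GFP fluorescence quantified per cell by imaging cytometry.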
DT40 TDP1 no CPT = qHTS for Inhibitors of human tyrosyl-DNA phosphodiesterase 1 (TDP1): qHTS in cells in absence of CPT. AID 686978, 2013. Potency, µM (series often up to 46.2 µM), for inactives: at the highest dose activity change, negative = growth inhibition, hits mostly inhibitors. hit rate 15% among 420,000. DT40 Tdp1-/- hTDP1 cells, no CPT, ATP luminescence, 48 h; also: potency is read from the fitted curve at half-maximal effect; % is scaled to controls: 0 for no effect and ±100 for the full control effect; nearly all actives have a fitted effect of over 55% in size
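Compound effects on proliferation are scored in DT40 Tdp1-/-;hTDP1 cells in the absence of CPT. ATP levels (CellTiter-Glo luminescence) are recorded after a ≥48 hr, 37 °C incubation.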
IL1B secr inh = blocks inflammasome-driven IL-1 beta release | THP-1 LPS/ATP IL-1B secretion, AlphaLISA, 16 h; hits give low values | activity change, % at 57.5 µM | hit rate 4.7% among 360,000; in the data active = activity change below about -50%; inconclusive = mostly about -30% to -49%; also: % is scaled to controls: 0 for no effect and ±100 for the full control effect
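THP-1 cells pretreated 1 hr with compounds (up to 57.5 uM final), then stimulated with LPS (250 ng/mL final) plus ATP (1.25 mM final); secreted IL-1B measured by AlphaLISA after 16 hr, decreased signal indicating inhibition.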
ASM inhibitor = human S-ASM enzyme inhibition; placental ASM, HMU-PC fluorogenic substrate, 60 min; Potency, µM (highest dose often 57.5 µM), without a hit: at the top dose activity change, negative = inhibition, actives largely listed as inhibitors; AID 504937; hit rate 0.006% among 340,000; also: potency is read from the fitted curve at half-maximal effect
Target sequence (P17405 47-631 limits assumed): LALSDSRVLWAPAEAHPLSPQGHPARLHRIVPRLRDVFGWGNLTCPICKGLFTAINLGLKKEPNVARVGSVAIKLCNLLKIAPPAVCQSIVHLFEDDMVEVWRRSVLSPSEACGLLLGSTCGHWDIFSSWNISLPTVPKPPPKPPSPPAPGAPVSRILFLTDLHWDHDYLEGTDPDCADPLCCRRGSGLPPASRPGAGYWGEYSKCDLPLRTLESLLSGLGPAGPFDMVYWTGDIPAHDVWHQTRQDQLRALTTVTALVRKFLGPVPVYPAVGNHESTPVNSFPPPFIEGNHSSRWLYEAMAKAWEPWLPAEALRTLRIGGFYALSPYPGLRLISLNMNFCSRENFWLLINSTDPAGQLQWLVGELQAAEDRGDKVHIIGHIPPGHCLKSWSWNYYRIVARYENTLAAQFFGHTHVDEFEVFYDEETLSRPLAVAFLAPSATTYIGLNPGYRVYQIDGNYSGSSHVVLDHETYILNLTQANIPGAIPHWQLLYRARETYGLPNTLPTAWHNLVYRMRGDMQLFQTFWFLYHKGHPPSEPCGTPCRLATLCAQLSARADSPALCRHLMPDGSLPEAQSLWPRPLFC
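Steps: dispense placental human ASM, pin compound, wait 10 min at room temperature, add HMU-PC0 substrate at 9 uM final, incubate 60 min at 37 °C, add stop solution raising pH to 10, read fluorescence.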
TDP1 cell CPT = growth inhibition of DT40 Tdp1-/-;hTDP1 cells with camptothecin (screen for TDP1 inhibitors); AID 686979; chicken DT40 Tdp1-/-;hTDP1 cells + 20 nM CPT, ATP luminescence, 48 h; hit rate 12% among 420,000; Potency, µM (series often up to 46.2 µM), without a hit: at the highest dose activity change, negative = growth inhibition, hits mostly inhibitors; also: potency is read from the fitted curve at half-maximal effect; % is scaled to controls: 0 for no effect and ±100 for the full control effect; nearly all actives have a fitted effect of over 55% in size
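Chicken DT40 Tdp1-/- cells stably complemented with human TDP1 were seeded at 400 cells/well in medium containing 20 nM camptothecin, exposed to pin-transferred compounds, and grown at 37 °C for at least 48 hr. Viability was read as ATP luminescence.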
HepG2 viability = kills HepG2 cells in TGF-b inhibitor counter-screen | hit rate 0.76% among 410,000 | Potency, µM (doses to about 46.1 µM), without a hit: top-dose activity change, negative = cytotoxicity, hits mostly cytotoxic | HepG2 CAGA-GFP viability, ATP luminescence, 18 h | AID 588856; also: potency is read from the fitted curve at half-maximal effect
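CellTiter-Glo luminescence gave cytotoxicity after 18 hours at 37 degrees C. The cells were HepG2 CAGA-GFP in 1% FBS DMEM, stimulated with 500 pg/mL TGF-beta after compound addition. %Activity was normalised to no-cell wells (complete cell-killing) and DMSO (no toxicity), and curves were fitted and classified.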
* = called active by the depositor. Unless noted, calls follow the shape of the dose curve; as a rule, active = well fitted curve in the direction sought with a large enough effect; inconclusive = small, poorly fitted or top-dose-only effect, or another doubt; inactive = no such curve, though single readings can be large; an effect the other way counts as inactive or inconclusive.

For CCCc1cc(=O)oc2c3c(ccc12)OCN(Cc1ccc(OC)cc1)C3 the results were TGFb inhibitor -2.5%, DT40 TDP1 no CPT inconclusive, TDP1 cell CPT inconclusive and HepG2 viability -11.3%.
`Cc1nc2ccccc2n1CC(=O)NN` gave TGFb inhibitor 3.1%, DT40 TDP1 no CPT 4.0%, IL1B secr inh 14.0, ASM inhibitor 3.1%, TDP1 cell CPT -10.8% and HepG2 viability -21.8%.
CC[C@]12c3[nH]c4cc(-c5ccco5)ccc4c3CCN1C(=O)[C@@H](CC(=O)NCCCn1ccnc1)C[C@@H]2C(=O)N1CCN(C(=O)c2ccco2)CC1 was read as TGFb inhibitor -1.6%, DT40 TDP1 no CPT 2.1%, IL1B secr inh 5.1, ASM inhibitor 6.8%, TDP1 cell CPT 0.9% and HepG2 viability 14.3%.
`COc1ccc(C2Nc3ccccc3C(=O)N2Cc2ccccc2)cc1CSc1ccccn1` (stereo unspecified) gave TGFb inhibitor -35.0%, DT40 TDP1 no CPT 18.4µM*, ASM inhibitor 219.2%, TDP1 cell CPT 23.1µM* and HepG2 viability 5.2%.
For CC(C)C[C@@H](CN1CCCC1CN1C(=S)NC[C@@H]1Cc1ccccc1)N1C[C@H](Cc2ccccc2)N(CC2CCCCCC2)C1=S (stereo partly specified) the results were DT40 TDP1 no CPT inconclusive, IL1B secr inh 41.5 and TDP1 cell CPT 10.3µM*.
`O=C(N/N=C/c1cc(Br)ccc1O)c1ccncc1` gave TGFb inhibitor inconclusive, DT40 TDP1 no CPT 1.64µM*, IL1B secr inh 162.3, ASM inhibitor -4.4%, TDP1 cell CPT 4.61µM* and HepG2 viability -43.0%.
`C[C@H](NC(=O)OC(C)(C)C)C(=O)c1ccco1` gave TGFb inhibitor 6.7%, DT40 TDP1 no CPT -3.7%, TDP1 cell CPT -1.5% and HepG2 viability 13.0%.
Screening Nc1nc2ncccc2cc1C(=O)NC1CCCCC1 returned DT40 TDP1 no CPT 1.8%, IL1B secr inh 25.7 and TDP1 cell CPT -13.6%.
For COc1cccc(CN(CC(=O)NC2CCCCC2)C(=O)c2csnn2)c1 the results were TGFb inhibitor 21.7%, DT40 TDP1 no CPT -7.5%, IL1B secr inh 6.6, ASM inhibitor 4.1%, TDP1 cell CPT 0.8% and HepG2 viability -5.8%.
CCCc1cc(C(=O)Nc2c(C)nn(Cc3ccc(C)cc3)c2C)no1 was read as TGFb inhibitor -20.9%, DT40 TDP1 no CPT inconclusive, TDP1 cell CPT inconclusive and HepG2 viability -18.6%.
For NS(=O)(=O)c1ccc(CNC(=O)c2cc(-c3ccccc3)nc3ccccc23)cc1 the results were TGFb inhibitor -23.8%, DT40 TDP1 no CPT -17.8%, IL1B secr inh 4.8, ASM inhibitor 0.5%, TDP1 cell CPT -5.2% and HepG2 viability -20.0%.
O=C(Nc1ccccc1N1CCOCC1)c1ccc2ccccc2n1 was read as TGFb inhibitor 2.0%, DT40 TDP1 no CPT 16.4µM*, IL1B secr inh -1.6, ASM inhibitor -9.9%, TDP1 cell CPT inconclusive and HepG2 viability -13.1%.
Screening COc1cccc(CN2CC(C(=O)N3CCOCC3)CCC2=O)c1 (stereo unspecified) returned TGFb inhibitor 10.0%, DT40 TDP1 no CPT 19.9%, IL1B secr inh -8.1, ASM inhibitor 2.1%, TDP1 cell CPT -1.8% and HepG2 viability 4.4%.
`CCOc1ccccc1-n1c(SCC(=O)NC2CCCC2)nnc1-c1ccoc1C` gave TGFb inhibitor 1.4%, DT40 TDP1 no CPT 14.1µM*, IL1B secr inh -10.1, ASM inhibitor -1.5%, TDP1 cell CPT inconclusive and HepG2 viability -23.6%.
For CN(C)CCNC(=O)c1ccc(COc2ccc(Cl)cc2Cl)cc1 the results were TGFb inhibitor inconclusive, DT40 TDP1 no CPT 18.4µM*, IL1B secr inh -7.3, ASM inhibitor -3.1%, TDP1 cell CPT inconclusive and HepG2 viability 11.2µM*.
